# Experimental data published in PubChem BioAssay.
# “And” between values parts separate entries of the source, which are not always exact repeats. Equal entries are not always repeated. The source made the active and inactive calls.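 How the source made its calls, unless noted: active means compounds whose cell count with miR-34 switched on is under 0.7 times the count with it off; inactive means the rest.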
# How the values were obtained:
# [1] = P. berghei load reduction in hepatocytes – cell-based, HepG2, luciferase luminescence, HepG2 viability, primary screen (AID 624349; in the data active means parasite load remaining mostly below about 12%, no sharp cut-off; inactive means mostly above about 10%;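 further: 100% = mean of DMSO negative control wells on the same plate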); details: P. berghei liver stage in HepG2, luciferase luminescence, concentration not given here; parasite load remaining: stronger effect = lower value; viability: measured here: HepG2 viability without parasites
# [2] = Wnt pathway potentiators raising nuclear beta-catenin – imaging, WNT3A-conditioned medium, mouse C2C12, NPC library, primary screen (AID 1117326; in the data active means nuclear beta-catenin stimulation mostly above about 4.2%, no sharp cut-off; inactive means mostly below about 10%); details: stronger effect = higher value
# [3] = stimulators of insulin release from INS-1E, primary screen, cell-based, 5 mM glucose, NPC library (AID 1117329;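 active means compound raises insulin release from rat beta cells at 5 mM glucose, no numeric limit stated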); details: rat INS-1E insulin secretion, at 10 µM, stronger effect = higher value
# [4] = growth inhibition of GSK3B-pretreated HCT116 cells – cell-based, CellTiter-Glo, 0.2 to 20 µM (AID 1117336;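 active means compounds lowering colon cancer cell viability after pretreatment blocking the GSK3B kinase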); details: HCT116 viability after GSK3B inhibitor, at 20 µM, stronger effect = higher value
# [5] = inhibition of endothelial tube formation, primary screen, imaging, VEGF stimulated, CD31 staining, tube area, NPC library (AID 1117340;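 active means compound that reduces growth-factor-driven endothelial tube area in a mixed cell culture, no cutoff stated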); details: VEGF-stimulated ADSC/ECFC co-culture, at 10 µM, stronger effect = higher value
# [6] = GLP1 release stimulators, primary, NCI-H716, NPC library (AID 1117341;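 active means compound raises GLP1 secretion from the human gut endocrine cells, with no numeric limit stated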); details: NCI-H716 cells, at 10 µM, stronger effect = higher value
# [7] = HCT116 colon cancer cell growth inhibition, primary screen, CellTiter-Glo luminescence, NPC library (AID 1117342;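 active means compounds that lower survival of HCT116 colon cancer cells in the luminescence readout, no numeric limit stated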); details: at 20 µM (top of the series)
# [8] = reduced SW480 viability measured with CellTiter-Glo, NPC library, primary (AID 1117343;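 active means compounds that lower viability of the colon cancer cells in the luminescence readout, with no numeric limit stated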); details: CellTiter-Glo luminescence; at 20 µM (top of the series)
# [9] = NPC library primary testing for decreased DLD-1 cell viability via CellTiter-Glo (AID 1117346;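 active means compounds that lower survival of DLD-1 colon cancer cells in the luminescence readout, no cutoff given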); details: DLD-1 viability, CellTiter-Glo luminescence; at 20 µM (top of the series)
# [10] = EMT-state selective cytotoxicity in co-culture – imaging, PC-3E GFP, TEM4-18 mCherry, primary screen (AID 1345086;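 active means compounds killing one labelled cell type while sparing the other, by normalised counts and ratio limits, not self-fluorescent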;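 on all read-outs here: cells exposed to compound for 72 h before imaging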;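 on red/green cell ratio (normalised): normalised mesenchymal count divided by normalised epithelial count so high means epithelial killing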); details: PC-3E GFP / TEM4-18 mCherry co-culture, imaging cell counts, at 1 µM; for red/green cell ratio (normalised): actives lie on both sides
# [11] = test system: Aerobactin synthetase IucA (Klebsiella pneumoniae hvKP1); test: IucA enzyme inhibition, primary screen, biochemical, Spectrum library (AID 1346200; call rule not given here;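 further: 100% = wells without compound and 0% = wells lacking enzyme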); details: malachite green pyrophosphate, A620, at 8 µM, stronger effect = lower value
# [12] = viability loss with induced miR-34 in A549 – imaging, A549 dox-inducible miR-34, nuclei and caspase counts, primary screen (AID 1347080); details: A549 miR-34 inducible, Hoechst nuclei count, 48 h
# [13] = MELAS cybrid and Rieske KO viability enhancers – cell-based, MELAS cybrids, Rieske KO mouse fibroblasts, CellTiter-Glo, primary screen (AID 1508586;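 active means mean z-score across replicates of 1.96 or higher in either the MELAS or the Rieske mutant cell line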;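 further: z relative to plate mean and SD of compound and empty wells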); details: low glucose
# [14] = target: NAD(+) hydrolase SARM1 (Homo sapiens) (UniProt Q6SZW1); test: blocking NAD cleavage by SARM1 SAM-TIR – cell lysate, NAD-Glo luminescence (AID 1508614;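 active means compound whose remaining NAD level is above about 45 nM, limit read from the data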); details: SAM-TIR HEK293T lysate NADase, at 1 µM, stronger effect = higher value
# [15] = target: Mitogen-activated protein kinase 7 (Homo sapiens) (UniProt Q13164); test: Gal4-ERK5 driven luciferase induction – cell-based, HTS, primary screen (AID 1508626;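 active means luciferase signal above three times the same-plate solvent-only control wells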;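 further: luciferase driven by Gal4-ERK5 fusion binding five Gal4 sites before minimal TATA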); details: HeLa Gal4-ERK5 transactivation, 18 h, at 5 µM, stronger effect = higher value
# [16] = galactose survival enhancers in mitochondrial complex I cybrids – cell-based, galactose medium, ATP luminescence, primary screen (AID 1645843;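 active means z-score of at least 1.8 in each of two replicates, scored against plate mean and spread of sample wells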;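 further: positive z means more ATP and so rescue of galactose-driven cybrid death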); details: complex I mutant cybrid cells, 72 h, stronger effect = higher value
# [17] = measured here: epithelial PC-3E GFP cell survival
# [18] = measured here: mesenchymal TEM4-18 mCherry cell survival
# [19] = measured here: relative caspase fold change +Dox/-Dox
# [20] = measured here: total cells with miR-34 induction, stronger effect = lower value
# [21] = measured here: total cells without miR-34 induction
# [22] = MELAS cybrid survival, CellTiter-Glo 48 h, stronger effect = higher value
# [23] = Rieske KO mouse fibroblast survival, CellTiter-Glo 72 h
# Sequence of NAD(+) hydrolase SARM1 (Homo sapiens) (Q6SZW1 whole entry, looked up, the tested form may be a part): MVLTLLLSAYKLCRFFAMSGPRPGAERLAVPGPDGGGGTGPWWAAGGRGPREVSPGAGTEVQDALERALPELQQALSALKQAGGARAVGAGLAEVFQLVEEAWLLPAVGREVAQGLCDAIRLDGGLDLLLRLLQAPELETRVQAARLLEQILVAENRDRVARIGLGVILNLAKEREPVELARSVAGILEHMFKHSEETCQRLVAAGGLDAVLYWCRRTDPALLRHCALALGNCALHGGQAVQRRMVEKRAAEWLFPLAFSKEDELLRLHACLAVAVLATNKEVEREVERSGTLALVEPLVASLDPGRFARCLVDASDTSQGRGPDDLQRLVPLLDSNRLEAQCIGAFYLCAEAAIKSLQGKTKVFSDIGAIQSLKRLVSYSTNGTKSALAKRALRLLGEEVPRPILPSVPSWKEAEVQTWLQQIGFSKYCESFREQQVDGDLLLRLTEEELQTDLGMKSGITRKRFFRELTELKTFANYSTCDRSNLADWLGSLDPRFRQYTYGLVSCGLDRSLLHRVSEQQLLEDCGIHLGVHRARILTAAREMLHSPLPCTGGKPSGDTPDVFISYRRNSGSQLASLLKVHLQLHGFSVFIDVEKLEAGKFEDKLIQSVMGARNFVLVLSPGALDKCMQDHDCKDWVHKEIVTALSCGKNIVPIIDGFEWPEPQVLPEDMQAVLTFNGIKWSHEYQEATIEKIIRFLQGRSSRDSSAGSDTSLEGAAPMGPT
# Sequence of Mitogen-activated protein kinase 7 (Homo sapiens) (Q13164 whole entry, looked up, the tested form may be a part): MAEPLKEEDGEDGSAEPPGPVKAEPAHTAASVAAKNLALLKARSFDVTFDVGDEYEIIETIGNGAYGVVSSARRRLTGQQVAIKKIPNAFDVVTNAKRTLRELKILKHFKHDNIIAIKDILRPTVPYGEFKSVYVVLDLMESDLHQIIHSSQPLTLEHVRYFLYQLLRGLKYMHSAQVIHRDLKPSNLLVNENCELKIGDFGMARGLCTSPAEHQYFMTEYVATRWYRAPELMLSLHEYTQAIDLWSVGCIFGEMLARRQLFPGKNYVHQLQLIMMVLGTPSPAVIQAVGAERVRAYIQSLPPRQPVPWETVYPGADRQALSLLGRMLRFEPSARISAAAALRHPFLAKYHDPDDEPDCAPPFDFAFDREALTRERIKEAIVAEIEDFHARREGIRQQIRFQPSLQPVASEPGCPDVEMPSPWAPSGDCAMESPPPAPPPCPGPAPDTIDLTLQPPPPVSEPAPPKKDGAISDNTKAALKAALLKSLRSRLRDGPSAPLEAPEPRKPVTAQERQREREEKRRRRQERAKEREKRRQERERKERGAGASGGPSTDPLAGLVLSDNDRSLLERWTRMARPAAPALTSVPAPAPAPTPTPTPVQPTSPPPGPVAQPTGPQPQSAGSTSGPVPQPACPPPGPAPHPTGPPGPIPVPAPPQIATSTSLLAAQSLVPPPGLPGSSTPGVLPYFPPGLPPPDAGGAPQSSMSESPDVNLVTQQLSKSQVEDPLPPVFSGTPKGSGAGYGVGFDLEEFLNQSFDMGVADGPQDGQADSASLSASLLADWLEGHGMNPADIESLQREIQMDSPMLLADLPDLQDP
smiles,measurement,setting,value
CN(C)C(=O)Oc1cc(OC(=O)N(C)C)cc(C(O)CNC(C)(C)C)c1 (centres undefined),parasite load remaining,[1],140% (inactive) and 77.2% (inactive) and 45.2% (inactive)
same,viability,[1],97.8% and 75.7% and 103%
same,nuclear beta-catenin stimulation,[2]; at 10 µM,0.1% (inactive)
same,nuclear beta-catenin stimulation,"[2]; stimulation, at 2 µM",4.2%
same,insulin secretion stimulation,[3],0.9% (inactive)
same,viability decrease,[4],-5.7% (inactive)
same,tube area decrease,[5],-4% (inactive)
same,GLP1 secretion stimulation,[6],12.7% (inactive)
same,inhibition of viability,[7],-0.23% (inactive)
same,viability decrease (inhibition),[8],-17% (inactive)
same,viability decrease (inhibition),[9],-13% (inactive)
same,red/green cell ratio (normalised),[10],0.71 (inactive)
same,normalised cell number,[10]; [17],1.3
same,normalised cell number,[10]; [18],0.92
same,activity remaining,[11],118% (inactive)
same,fold change,[12]; stronger effect = lower value,0.804 (inactive) and 0.911 (inactive) and 0.913 (inactive)
same,fold change,[12]; [19],1.26 and 0.519 and 1.12
same,cell count,[12]; [20],8290 and 8600 and 10000
same,cell count,[12]; [21],10300 and 9440 and 11000
same,z-score,[13]; [22],-0.119 (inactive) and 0.142 (inactive) and -0.358 (inactive)
same,z-score,[13]; [23],-0.285 and -0.41 and -0.25
same,remaining NAD,[14],10 nM (inactive)
same,luciferase signal,[15],80 AU (inactive)
same,z-score,[16],0.805 (inactive)
Oc1cc(Cl)ccc1Oc1ccc(Cl)cc1Cl,parasite load remaining,[1],-1.97% (inactive) and 16.2% (inactive)
same,viability,[1],75.8% and 88.8%
same,nuclear beta-catenin stimulation,[2]; at 10 µM,1.1% (inactive)
same,nuclear beta-catenin stimulation,"[2]; stimulation, at 2 µM",0.7%
same,insulin secretion stimulation,[3],1.4% (inactive)
same,viability decrease,[4],48.8% (inactive)
same,tube area decrease,[5],104% (active)
same,GLP1 secretion stimulation,[6],26.8% (active)
same,inhibition of viability,[7],95% (active)
same,viability decrease (inhibition),[8],112% (active)
same,viability decrease (inhibition),[9],51.4% (active)
same,red/green cell ratio (normalised),[10],0.82 (inactive)
same,normalised cell number,[10]; [17],1.03
same,normalised cell number,[10]; [18],0.84
same,activity remaining,[11],106% (inactive)
same,fold change,[12]; stronger effect = lower value,1.03 (inactive) and 0.888 (inactive)
same,fold change,[12]; [19],2.38 and 7.01
same,cell count,[12]; [20],7170 and 12100
same,cell count,[12]; [21],6950 and 13600
same,z-score,[13]; [22],-0.777 (inactive)
same,z-score,[13]; [23],-0.145
same,remaining NAD,[14],10 nM (inactive)
same,luciferase signal,[15],48 AU (inactive)
same,z-score,[16],-1.48 (inactive)
CC(C)c1cccc(C(C)C)c1O,nuclear beta-catenin stimulation,[2]; at 10 µM,1.6% (inactive)
same,nuclear beta-catenin stimulation,"[2]; stimulation, at 2 µM",2.2%
same,insulin secretion stimulation,[3],0.6% (inactive)
same,viability decrease,[4],83.9% (active)
same,tube area decrease,[5],31% (inactive)
same,GLP1 secretion stimulation,[6],-1.8% (inactive)
same,inhibition of viability,[7],88.2% (active)
same,viability decrease (inhibition),[8],102% (active)
same,viability decrease (inhibition),[9],100% (active)
same,red/green cell ratio (normalised),[10],1.01 (inactive)
same,normalised cell number,[10]; [17],1.17
same,normalised cell number,[10]; [18],1.17
same,activity remaining,[11],114% (inactive)
same,z-score,[13]; [22],0.836 (inactive) and -0.252 (inactive)
same,z-score,[13]; [23],-0.371 and -1.34
same,remaining NAD,[14],10 nM (inactive)
same,luciferase signal,[15],40 AU (inactive)
same,z-score,[16],0.08 (inactive) and -0.35 (inactive) and 0.505 (inactive)
CCN(CC)CCOC(=O)C(O)(c1ccccc1)c1ccccc1,parasite load remaining,[1],103% (inactive)
same,viability,[1],95.8%
same,nuclear beta-catenin stimulation,[2]; at 10 µM,-0.3% (inactive)
same,nuclear beta-catenin stimulation,"[2]; stimulation, at 2 µM",-1.2%
same,insulin secretion stimulation,[3],4% (inactive)
same,viability decrease,[4],-5.8% (inactive)
same,tube area decrease,[5],-5.7% (inactive)
same,GLP1 secretion stimulation,[6],1% (inactive)
same,inhibition of viability,[7],1.8% (inactive)
same,viability decrease (inhibition),[8],-15.1% (inactive)
same,viability decrease (inhibition),[9],2.6% (inactive)
same,fold change,[12]; stronger effect = lower value,1.01 (inactive)
same,fold change,[12]; [19],1.6
same,cell count,[12]; [20],10200
same,cell count,[12]; [21],10100
same,z-score,[16],0.79 (inactive)
C=C1C[C@@H]2[C@H](CC[C@]3(C)C(=O)CC[C@@H]23)[C@@]2(C)C=CC(=O)C=C12,parasite load remaining,[1],41% (inactive)
same,viability,[1],86.7%
same,nuclear beta-catenin stimulation,[2]; at 10 µM,2.3% (inactive)
same,nuclear beta-catenin stimulation,"[2]; stimulation, at 2 µM",-0.3%
same,insulin secretion stimulation,[3],12.9% (inactive)
same,viability decrease,[4],2.6% (inactive)
same,tube area decrease,[5],6.3% (inactive)
same,GLP1 secretion stimulation,[6],8.3% (inactive)
same,inhibition of viability,[7],-12.1% (inactive)
same,viability decrease (inhibition),[8],24.7% (inactive)
same,viability decrease (inhibition),[9],-20.4% (inactive)
same,z-score,[13]; [22],0.961 (inactive)
same,z-score,[13]; [23],0.0493
same,remaining NAD,[14],10 nM (inactive)
same,luciferase signal,[15],60 AU (inactive)
CC1Sc2c(C(=O)O)c(=O)c3cc(F)c(N4CCNCC4)cc3n21 (centres undefined),nuclear beta-catenin stimulation,[2]; at 10 µM,-0.2% (inactive)
same,nuclear beta-catenin stimulation,"[2]; stimulation, at 2 µM",2.5%
same,insulin secretion stimulation,[3],1.4% (inactive)
same,viability decrease,[4],43.4% (inactive)
same,tube area decrease,[5],-8.5% (inactive)
same,GLP1 secretion stimulation,[6],2.3% (inactive)
same,inhibition of viability,[7],50.6% (active)
same,viability decrease (inhibition),[8],40.9% (inactive)
same,viability decrease (inhibition),[9],40.8% (inactive)
same,red/green cell ratio (normalised),"[10]; counts scaled to control wells, 1 = unselective",1.16 (inactive)
same,normalised cell number,[10]; [17],1
same,normalised cell number,[10]; [18],1.16
CN1C(=O)COc2c(C(=O)NC3CN4CCC3CC4)cc(Cl)cc21 (centres undefined),parasite load remaining,[1],118% (inactive)
same,viability,[1],75.1%
same,nuclear beta-catenin stimulation,[2]; at 10 µM,3.8% (inactive)
same,nuclear beta-catenin stimulation,"[2]; stimulation, at 2 µM",3.8%
same,insulin secretion stimulation,[3],1.3% (inactive)
same,viability decrease,[4],-9.5% (inactive)
same,tube area decrease,[5],-0.8% (inactive)
same,GLP1 secretion stimulation,[6],0% (inactive)
same,inhibition of viability,[7],5.23% (inactive)
same,viability decrease (inhibition),[8],18.3% (inactive)
same,viability decrease (inhibition),[9],-7.8% (inactive)
same,fold change,[12]; stronger effect = lower value,0.858 (inactive)
same,fold change,[12]; [19],1.27
same,cell count,[12]; [20],8690
same,cell count,[12]; [21],10100
same,z-score,[16],0.255 (inactive)
CN1CCN(C(=O)O[C@H]2c3nccnc3C(=O)N2c2ccc(Cl)cn2)CC1,parasite load remaining,[1],62.4% (inactive)
same,viability,[1],93.7%
same,nuclear beta-catenin stimulation,[2]; at 10 µM,-0.9% (inactive)
same,nuclear beta-catenin stimulation,"[2]; stimulation, at 2 µM",-0.8%
same,insulin secretion stimulation,[3],2.3% (inactive)
same,viability decrease,[4],2.2% (inactive)
same,tube area decrease,[5],-7.8% (inactive)
same,GLP1 secretion stimulation,[6],-0.8% (inactive)
same,inhibition of viability,[7],-1.1% (inactive)
same,viability decrease (inhibition),[8],5.5% (inactive)
same,viability decrease (inhibition),[9],-2.6% (inactive)
same,red/green cell ratio (normalised),[10],0.85 (inactive)
same,normalised cell number,[10]; [17],1.07
same,normalised cell number,[10]; [18],0.91
same,activity remaining,[11],110% (inactive)
same,fold change,[12]; stronger effect = lower value,0.943 (inactive) and 0.981 (inactive)
same,fold change,[12]; [19],1.01 and 4.25
same,cell count,[12]; [20],9050 and 10100
same,cell count,[12]; [21],9590 and 10300
same,remaining NAD,[14],10 nM (inactive)
same,luciferase signal,[15],40 AU (inactive)
same,z-score,[16],0.52 (inactive)
c1ccc2c(c1)Nc1ccccc1S2,parasite load remaining,[1],39.8% (inactive)
same,viability,[1],65.3%
same,nuclear beta-catenin stimulation,[2]; at 10 µM,-1.5% (inactive)
same,nuclear beta-catenin stimulation,"[2]; stimulation, at 2 µM",-0.5%
same,insulin secretion stimulation,[3],1% (inactive)
same,viability decrease,[4],77.7% (active)
same,tube area decrease,[5],-18.6% (inactive)
same,GLP1 secretion stimulation,[6],-2.4% (inactive)
same,inhibition of viability,[7],48.1% (inactive)
same,viability decrease (inhibition),[8],60% (active)
same,viability decrease (inhibition),[9],38% (active)
same,red/green cell ratio (normalised),[10],0.84 (inactive)
same,normalised cell number,[10]; [17],0.93
same,normalised cell number,[10]; [18],0.78
same,fold change,[12]; stronger effect = lower value,0.885 (inactive) and 0.762 (inactive)
same,fold change,[12]; [19],1.16 and 2.24
same,cell count,[12]; [20],8220 and 7990
same,cell count,[12]; [21],9300 and 10500
same,z-score,[13]; [22],-0.376 (inactive) and 0.48 (inactive)
same,z-score,[13]; [23],-0.33 and 0.378
same,remaining NAD,[14],10 nM (inactive)
same,z-score,[16],-0.355 (inactive)
